HCV inhibitor: inhibitors of hepatitis C virus infection. 340,000 compounds, 3.4% hits. Potency, µM (top dose mostly 41.8 µM), for inactives: at the highest dose activity change, negative = inhibition, actives largely listed as inhibitors. Huh7.5.1 HCVcc-Cre infection, luciferase reporter, 44 h; also: potency is read from the fitted curve at half-maximal effect; % is scaled to controls: 0 for no effect and ±100 for the full control effect
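After 44 h co-culture of compound, cells and HCVcc-Cre (~0.5 moi), substrate is added for 15 min at room temperature and luciferase measured over 15 sec. Cells were seeded at 1,000/well and pre-cultured 4 h.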
Shiga inhibitor: blocks Shiga toxin action in Vero cells; Vero cells, Shiga toxin protein synthesis inhibition reporter; inhibition, % at 38.7 µM; 290,000 compounds, 9.2% hits; AID 2315; in the data active = inhibition mostly above about 28%, no sharp cut-off; inactive = mostly below about 43%; also: 0% is about no effect
AMA1 RON2 block: inhibitors of Plasmodium falciparum AMA1-RON2 interaction. AlphaScreen AMA1-biotinylated RON2 peptide binding. Potency, µM (series often up to 58.2 µM), for the others: top-dose activity change, negative = inhibition, actives largely listed as inhibitors. 360,000 compounds, 0.2% hits. AID 720542;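 also: potency is read from the fitted curve at half-maximal effect; 0% = vehicle wells and -100% = peptide control; nearly all actives have a fitted effect of over 45% in size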
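AMA1 (3D7) with his tag at 25 nM final met compounds first, then biotinylated RON2 peptide at 25 nM; detection used donor plus acceptor beads, 10 µg/mL apiece, read by AlphaScreen after 30 min at room temperature.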
Cycloheximide cs: counter-screen hit for Shiga toxin inhibitors, cycloheximide | 300,000 compounds, 12% hits | max response, % | cell reporter, cycloheximide protein synthesis inhibition counterscreen | AID 2314; in the data active = max response mostly above about 13%, no sharp cut-off; inactive = mostly below about 14%; also: read at 38.3 µM for the half of the compounds with a filed dose; 0% is about no effect
Pf growth 48h: P. falciparum growth inhibition at 48 hours (one generation); P. falciparum luciferase growth in erythrocytes, 48 h; Potency, µM (doses to about 28.7 µM), for inactives: at the highest dose activity change, negative = inhibition, actives largely listed as inhibitors; 310,000 compounds, 5.9% hits; AID 504832; also: potency is read from the fitted curve at half-maximal effect; % is scaled to controls: 0 for no effect and ±100 for the full control effect
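Parasite viability was followed by luminescence of a genomically integrated firefly luciferase. Cultures held 0.1% parasitemia at 2% hematocrit (final), incubated under 5% CO2 at 37 C.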
Pf growth 96h: P. falciparum growth inhibition at 96 hours; 320,000 compounds, 6.9% hits; Potency, µM (titrated, usually from 28.7 µM), without a hit: at the highest dose activity change, negative = inhibition, hits mostly inhibitors; P. falciparum luciferase reporter growth, 96 h; also: potency is read from the fitted curve at half-maximal effect; % is scaled to controls: 0 for no effect and ±100 for the full control effect
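P. falciparum expressing integrated firefly luciferase grown in erythrocytes (2% hematocrit, 0.05% parasitemia final) with compounds for 96 hours at 37 C, 5% CO2. Growth inhibition read as loss of luminescence after adding luciferase detection reagent.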
Starred values were filed as active, the others as inactive; u = inconclusive; x = not tested or not shown; [ ] = dose if it differs, or a comment. In the library only some 21% were active in any assay of this set; here they are far more common. Unless noted, calls follow the shape of the dose curve; as a rule, active = well fitted curve in the direction sought with a large enough effect; inconclusive = small, poorly fitted or top-dose-only effect, or another doubt; inactive = no such curve, though single readings can be large; an effect the other way counts as inactive or inconclusive.

SMILES	HCV inhibitor	Shiga inhibitor	AMA1 RON2 block	Cycloheximide cs	Pf growth 48h	Pf growth 96h
O=C(c1cc(-c2ccncc2)nc2ccccc12)N1CCN(c2ncccn2)CC1	u	x	-12%	x	x	x
COCCNC(=O)C1(C)CCCN(C(=O)c2cc(F)cc(F)c2)C1 (configuration not stated)	x	x	25%	x	x	x
CCCCCCCCN1C(=O)[C@H](CC(=O)N2CCSCC2)C[C@@]2(C(=O)OC)CCCCC=C12	x	x	-5%	x	x	x
CCOC(=O)N1CCN(C(=O)COC(=O)c2oc3ccc(OC)cc3c2C)CC1	-11%	32*	8%	16*	-3%	19%
CCOC(=O)N1CCN(C(=O)CN(c2ccccc2OC)S(=O)(=O)c2ccc(C)cc2)CC1	10%	-24	16%	3	u	12µM*
Cc1ccc(S(=O)(=O)N2CCN(C(=O)CSc3nc(N)cc(=O)[nH]3)CC2)c(C)c1	12%	-5	14%	-4	8%	1%
CCCCN1CC(COCc2ccccc2)Oc2cccc(OCCN3C(=O)[C@@H]4[C@H](C3=O)C3C=C[C@H]4C3)c2S1(=O)=O (some centres not stated)	10µM*	x	-9%	x	x	x
COc1ccc2[nH]c(=O)c(CN(C(=O)C3CCCO3)c3cccc(C)c3)cc2c1 (configuration not stated)	12%	41	x	14	11%	8.3µM*
COc1ccc(CCNC(=O)c2cccc(S(=O)(=O)N3CCOCC3)c2)cc1OC	-30%	x	8%	x	u	u
COc1cnc(-c2cccc(C(F)(F)F)c2)c(NC(=O)c2cc3ccccc3s2)n1	x	x	22%	x	x	x
COc1ccc(C(=O)Oc2ccc3ccc(=O)oc3c2)cc1	2%	-3	-5%	-3	x	36%
COc1ccc(NC(=O)C2CCN(S(=O)(=O)c3ccc4c(c3)CC(C)N4C(C)=O)CC2)cc1OC (configuration not stated)	-2%	-7	-4%	-2	-16%	18%
Cc1cc(C)n(C(N)=NC(=O)c2ccc([N+](=O)[O-])cc2)n1	4%	40*	-7%	28*	237%	146%
Cc1ccc(-n2nc(C)c3c(-c4cccs4)c(C#N)c(N)nc32)cc1	5%	4	4%	22	u	u
Cc1cccc(C(=O)N2CCNC(=O)C2CC(=O)Nc2cccc(Cl)c2)c1 (configuration not stated)	8%	-20	-18%	-3	1%	83%
CCOC(=O)c1nnn(-c2nonc2N)c1CN1CCc2ccccc2C1	-3%	-12	9%	0	-17%	x
FC(F)Oc1ccc(NC(=S)NCc2ccccc2)cc1	1%	37*	-4%[2.32 µM]	11*	15%	60%
NC(=O)c1c(NC(=O)c2ccc([N+](=O)[O-])o2)sc2c1CCCC2	u	13	2%	10	-56%	33%
CCN(CC(=O)Nc1c(F)cccc1F)C(=O)CCCN1C(=O)c2cccc3cccc(c23)C1=O	x	x	1%	x	x	x
O=c1[nH]c(CN2CCN(C/C=C/c3ccccc3)CC2)nc2cc(Cl)ccc12	14µM*	-27	23%	-3	u	-5%
Nc1nc(CN2CCN(C(=O)c3ccco3)CC2)nc(Nc2cccc(Cl)c2)n1	-28%	-5	4%	-3	-6%	47%
CC1=C(C(=O)N2CCOCC2)CC(CC(=O)NC(c2ccccc2)c2ccccc2)C(=O)N1Cc1ccc(F)cc1 (configuration not stated)	x	x	-5%	x	x	x
O=S(=O)(Nc1ccc(-c2cnco2)cc1)c1ccccc1	-10%	-7	-11%	1	-11%	u
CC(NC(=O)COC(=O)C1CCCCC1)c1ccccc1 (configuration not stated)	15%	x	-2%	x	x	x
CC[C@@]12C(=O)N(c3cccc(Br)c3)C(=O)N1[C@H](c1ccc(Br)cc1)[C@@H]1C(=O)N(C(C)(C)C)C(=O)[C@@H]12	-4%	x	-13%	x	10µM*	4.7µM*
SMILES	HCV inhibitor	Shiga inhibitor	AMA1 RON2 block	Cycloheximide cs	Pf growth 48h	Pf growth 96h
CSc1ccccc1N=Cc1nc(-c2ccccc2)oc1O	-4%	94*	20%	37*	6%	-18%
N=c1nc(N)nc2n1NC(c1ccc(F)cc1)=CS2	u	47	67%	20*	10%	u
COc1ccc(CCc2nnc(CCC(=O)NCc3cnc4ccccn34)o2)cc1	4%	17	-8%	-1	8%	10µM*
CCn1c(SCC(=O)Nc2nc(-c3ccccc3)cs2)nnc1-c1ccccc1O	11µM*	-13	34%	6	u	x
COc1ccc2c(c1)[nH]c1c(N3CCN(Cc4ccc5c(c4)OCO5)CC3)ncnc12	u	-12	-24%	-2	2.6µM*	u
CC1(C)Cc2c(sc(NC(=S)NC(=O)c3ccccc3)c2C(=O)O)CO1	-8%	3	38%	2	3%	10%
Cc1c(CCOC(=O)c2cc([N+](=O)[O-])cc([N+](=O)[O-])c2)sc[n+]1CC(=O)c1ccc(Br)cc1	10µM*	29	5%	7	u	u
COc1ccc2oc(C(=O)OCC(=O)Nc3ccc(N4CCOCC4)cc3)c(C)c2c1	0%	x	17%	x	14%	14%
O=C(NCCc1csc(-c2ccc(Cl)cc2)n1)c1ccco1	11µM*	-2	-3%	22	-1%	9%
COc1ccc(C2C(C#N)=C(N)Oc3c2ccc2cccnc32)cc1OC (configuration not stated)	-17%	-8	27%	-5	u	u
Cc1nc(CSc2ccc(Cl)cc2)cc(NCc2ccccc2)n1	-19%	22	-1%	14	x	-3%
O=C(NCc1cc(C(F)(F)F)cc(C(F)(F)F)c1)c1cc(-c2cc(F)ccc2OCC2CCCO2)n[nH]1 (configuration not stated)	x	x	-4%	x	x	x
OC(c1ccc(F)c(F)c1)c1nc(-c2ccc3ccccc3c2)cs1 (configuration not stated)	x	x	5%	x	x	x
COc1cccc(C(=O)C2CCCN(C(=O)CCC3=NNC(=O)CC3)C2)c1 (configuration not stated)	15%	46*	0%	16*	24%	21%
O=C(O)c1cccc(/C=C2/C[C@@H]3[C@@H](/C=C/[C@@H](O)C4CCCCC4)[C@H](O)C[C@@H]3O2)c1	x	18	x	6	x	x
S=C(NCCc1ccccc1)NCCc1cnc[nH]1	7%	x	45%	16*	25%	u
C[C@@H](OC(=O)N1CCCCC1)[C@H]1O[C@]2(C)CCCC[C@H]1O2	24%	x	4%	x	39%	53%
CCc1nnc(NC(=O)CCNC(=O)c2ccco2)s1	25%	17	-11%	-3	u	3%
O=C(Cn1cc(Cl)c([N+](=O)[O-])n1)NCCC1=CCCCC1	-3%	17	2%	15*	9%	u

Screening results deposited in PubChem by National Center for Advancing Translational Sciences (NCATS).
